Test results: PubChem BioAssay AID1159580 (chemical genetic matrix, 2015)
Among all 5,500 compounds or so, about 2,000 (36%) were called active. Roughly 18% stayed inconclusive and do not appear here. Cut-off read from the data, not from the text of the source: active = normalized growth mostly below about 0.91 (no sharp cut-off); inconclusive = no clear call, values can overlap the other calls; inactive = mostly above about 0.92. The list shows a part of the results.

Assay: chemical genetic growth profiling, strain panel (AID 1159580);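 note: tested at 20 µM; growth read once vehicle control cultures reached saturation at 30 °C; 1 = growth at the plate median or of vehicle wells; lower values mean less growth of the strain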
Conditions: growth OD

Measured: normalized growth

CC(=O)NS(=O)(=O)c1ccc(N)cc1
inactive: S. cerevisiae deletion strains, locus YJR066W, strain TOR1, stronger effect = lower value 0.931 | S. cerevisiae deletion strains, locus YKL009W, strain mrt4, stronger effect = lower value 0.975 | S. cerevisiae deletion strains, locus YKL068W, stronger effect = lower value 0.989 | S. cerevisiae deletion strains, locus YKL085W, strain MDH1 (second series), stronger effect = lower value 0.982 | S. cerevisiae deletion strains, locus YKL085W, strain MDH1, stronger effect = lower value 0.982 | S. cerevisiae deletion strains, locus YKL160W, strain elf1, stronger effect = lower value 1 | S. cerevisiae deletion strains, locus YKL190W, strain CNB1, stronger effect = lower value 0.997 | S. cerevisiae deletion strains, locus YKR001C, strain vps1, stronger effect = lower value 0.975 | S. cerevisiae deletion strains, locus YKR026C, strain gcn3, stronger effect = lower value 1.01 | S. cerevisiae deletion strains, locus YKR091W, strain srl3, stronger effect = lower value 1.01 | S. cerevisiae deletion strains, locus YLL001W, strain dnm1, stronger effect = lower value 1 | S. cerevisiae deletion strains, locus YLL026W, stronger effect = lower value 1.01 | S. cerevisiae deletion strains, locus YLL041C, strain sdh2, stronger effect = lower value 1.02 | S. cerevisiae deletion strains, locus YLR027C, strain aat2, stronger effect = lower value 1.01 | S. cerevisiae deletion strains, locus YLR039C, strain RIC1, stronger effect = lower value 1 | S. cerevisiae deletion strains, locus YLR058C, strain SHM2, stronger effect = lower value 0.992 | S. cerevisiae deletion strains, locus YLR102C, strain apc9, stronger effect = lower value 0.988 | S. cerevisiae deletion strains, locus YLR113W, strain HOG1, stronger effect = lower value 0.983 | S. cerevisiae deletion strains, locus YLR221C, strain rsa3, stronger effect = lower value 1.01 | S. cerevisiae deletion strains, locus YLR258W, strain gsy2, stronger effect = lower value 1.01 | S. cerevisiae deletion strains, locus YLR262C, strain YPT6 (second series), stronger effect = lower value 1.03 | S. cerevisiae deletion strains, locus YLR262C, strain YPT6, stronger effect = lower value 1 | S. cerevisiae deletion strains, locus YLR268W, strain sec22, stronger effect = lower value 0.945 | S. cerevisiae deletion strains, locus YLR320W, strain mms22, stronger effect = lower value 1.01 | S. cerevisiae deletion strains, locus YLR330W, strain CHS5, stronger effect = lower value 0.993 | S. cerevisiae deletion strains, locus YLR342W, strain FKS1 (second series), stronger effect = lower value 0.992 | S. cerevisiae deletion strains, locus YLR342W, strain FKS1, stronger effect = lower value 1.01 | S. cerevisiae deletion strains, locus YLR357W, strain rsc2, stronger effect = lower value 1.04 | S. cerevisiae deletion strains, locus YLR370C, strain arc18, stronger effect = lower value 1.01 | S. cerevisiae deletion strains, locus YLR371W, strain rom2, stronger effect = lower value 0.98 | S. cerevisiae deletion strains, locus YLR384C, strain iki3, stronger effect = lower value 1.01 | S. cerevisiae deletion strains, locus YLR418C, strain cdc73, stronger effect = lower value 0.968 | S. cerevisiae deletion strains, locus YML016C, strain PPZ1, stronger effect = lower value 0.99 | S. cerevisiae deletion strains, locus YML032C, strain rad52, stronger effect = lower value 0.976 | S. cerevisiae deletion strains, locus YML120C, strain ndi1, stronger effect = lower value 1.01 | S. cerevisiae deletion strains, locus YML124C, strain tub3, stronger effect = lower value 0.977 | S. cerevisiae deletion strains, locus YMR058W, strain fet3, stronger effect = lower value 1.03 | S. cerevisiae deletion strains, locus YMR078C, strain ctf18, stronger effect = lower value 0.985 | S. cerevisiae deletion strains, locus YMR125W, strain sto1, stronger effect = lower value 1 | S. cerevisiae deletion strains, locus YMR129W, stronger effect = lower value 1.01 | S. cerevisiae deletion strains, locus YMR205C, strain PFK2, stronger effect = lower value 1.02 | S. cerevisiae deletion strains, locus YMR223W, strain ubp8, stronger effect = lower value 0.996 | S. cerevisiae deletion strains, locus YMR231W, strain pep5, stronger effect = lower value 1.01 | S. cerevisiae deletion strains, locus YMR307W, strain GAS1, stronger effect = lower value 0.985 | S. cerevisiae deletion strains, locus YNL067W, strain RPL9B, stronger effect = lower value 1 | S. cerevisiae deletion strains, locus YNL071W, strain lat1, stronger effect = lower value 0.999 | S. cerevisiae deletion strains, locus YNL128W, strain TEP1, stronger effect = lower value 0.978 | S. cerevisiae deletion strains, locus YNL183C, strain NPR1, stronger effect = lower value 0.951 | S. cerevisiae deletion strains, locus YNL209W, strain ssb2, stronger effect = lower value 1.03 | S. cerevisiae deletion strains, locus YNL233W, strain BNI4, stronger effect = lower value 0.993 | S. cerevisiae deletion strains, locus YNL248C, strain rpa49, stronger effect = lower value 1.03 | S. cerevisiae deletion strains, locus YNL250W, strain rad50, stronger effect = lower value 0.971 | S. cerevisiae deletion strains, locus YNL271C, strain bni1, stronger effect = lower value 0.973 | S. cerevisiae deletion strains, locus YNL298W, strain CLA4, stronger effect = lower value 0.974 | S. cerevisiae deletion strains, locus YNL307C, strain MCK1, stronger effect = lower value 0.97 | S. cerevisiae deletion strains, locus YNL322C, strain KRE1 (second series), stronger effect = lower value 0.995 | S. cerevisiae deletion strains, locus YNL322C, strain KRE1, stronger effect = lower value 0.992 | S. cerevisiae deletion strains, locus YNR049C, strain mso1, stronger effect = lower value 1.01 | S. cerevisiae deletion strains, locus YNR052C, strain pop2, stronger effect = lower value 0.977 | S. cerevisiae deletion strains, locus YOL006C, strain TOP1, stronger effect = lower value 1.02 | S. cerevisiae deletion strains, locus YOL012C, strain htz1 0.651 | S. cerevisiae deletion strains, locus YOL147C, strain pex11, stronger effect = lower value 0.985 | S. cerevisiae deletion strains, locus YOR001W, strain rrp6, stronger effect = lower value 1.02 | S. cerevisiae deletion strains, locus YOR061W, strain CKA2, stronger effect = lower value 0.989 | S. cerevisiae deletion strains, locus YOR069W, strain VPS5, stronger effect = lower value 0.984 | S. cerevisiae deletion strains, locus YOR070C, strain gyp1, stronger effect = lower value 1.02 | S. cerevisiae deletion strains, locus YOR080W, strain dia2, stronger effect = lower value 1.01 | S. cerevisiae deletion strains, locus YOR083W, strain WHI5, stronger effect = lower value 1 | S. cerevisiae deletion strains, locus YOR106W, strain vam3, stronger effect = lower value 1.02 | S. cerevisiae deletion strains, locus YOR136W, strain idh2, stronger effect = lower value 0.996 | S. cerevisiae deletion strains, locus YOR144C, strain elg1, stronger effect = lower value 0.987 | S. cerevisiae deletion strains, locus YOR184W, strain ser1, stronger effect = lower value 0.989 | S. cerevisiae deletion strains, locus YOR231W, strain MKK1, stronger effect = lower value 0.997 | S. cerevisiae deletion strains, locus YOR265W, strain rbl2, stronger effect = lower value 1.01 | S. cerevisiae deletion strains, locus YOR270C, strain vph1, stronger effect = lower value 1.04 | S. cerevisiae deletion strains, locus YOR290C, strain snf2, stronger effect = lower value 1 | S. cerevisiae deletion strains, locus YOR316C, strain cot1, stronger effect = lower value 0.982 | S. cerevisiae deletion strains, locus YPL051W, strain arl3, stronger effect = lower value 1.02 | S. cerevisiae deletion strains, locus YPL078C, strain atp4, stronger effect = lower value 1.01 | S. cerevisiae deletion strains, locus YPL106C, strain sse1, stronger effect = lower value 1.01 | S. cerevisiae deletion strains, locus YPL240C, strain hsp82, stronger effect = lower value 1.02 | S. cerevisiae deletion strains, locus YPL241C, strain CIN2, stronger effect = lower value 0.995 | S. cerevisiae deletion strains, locus YPL256C, strain CLN2, stronger effect = lower value 1 | S. cerevisiae deletion strains, locus YPR119W, strain clb2, stronger effect = lower value 0.995 | S. cerevisiae deletion strains, locus YPR141C, strain kar3, stronger effect = lower value 0.981 | S. cerevisiae deletion strains, locus YPR163C, strain tif3, stronger effect = lower value 0.982 | S. cerevisiae deletion strains, locus YPR167C, strain met16, stronger effect = lower value 0.982 | S. cerevisiae deletion strains, strain wtn01, stronger effect = lower value 0.969 | S. cerevisiae strains, strain wild type, stronger effect = lower value 1
